From PubChem BioAssay AID1159580 (chemical genetic matrix, 2015)
Screen size: about 5,500 compounds; about 2,000 (36%) were called active. About 18% were inconclusive and are not listed. Rule as the data show it: active = normalized growth mostly below about 0.91 (no sharp cut-off); inconclusive = no clear call, values can overlap the other calls; inactive = mostly above about 0.92. The list shows a part of the results.

Assay: chemical genetic growth profiling, strain panel (AID 1159580);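 also: tested at 20 µM; growth read once vehicle control cultures reached saturation at 30 °C; 1 = growth at the plate median or of vehicle wells; lower values mean less growth of the strain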
Conditions: growth OD

Measured: normalized growth

CCCCOC(=O)c1ccc(N)cc1
inactive: S. cerevisiae deletion strains, locus YJR075W, strain HOC1, active compounds read low 0.888 | S. cerevisiae deletion strains, locus YKL009W, strain mrt4, active compounds read low 0.946 | S. cerevisiae deletion strains, locus YKL068W, active compounds read low 0.962 | S. cerevisiae deletion strains, locus YKL085W, strain MDH1 (second series), active compounds read low 0.961 | S. cerevisiae deletion strains, locus YKL085W, strain MDH1, active compounds read low 0.961 | S. cerevisiae deletion strains, locus YKL190W, strain CNB1, active compounds read low 0.975 | S. cerevisiae deletion strains, locus YLR039C, strain RIC1, active compounds read low 0.783 | S. cerevisiae deletion strains, locus YLR058C, strain SHM2, active compounds read low 0.979 | S. cerevisiae deletion strains, locus YLR102C, strain apc9, active compounds read low 0.955 | S. cerevisiae deletion strains, locus YLR113W, strain HOG1, active compounds read low 0.954 | S. cerevisiae deletion strains, locus YLR262C, strain YPT6, active compounds read low 0.775 | S. cerevisiae deletion strains, locus YLR330W, strain CHS5, active compounds read low 0.947 | S. cerevisiae deletion strains, locus YLR357W, strain rsc2, active compounds read low 0.942 | S. cerevisiae deletion strains, locus YLR384C, strain iki3, active compounds read low 0.946 | S. cerevisiae deletion strains, locus YML016C, strain PPZ1, active compounds read low 0.981 | S. cerevisiae deletion strains, locus YML124C, strain tub3, active compounds read low 0.939 | S. cerevisiae deletion strains, locus YMR078C, strain ctf18, active compounds read low 0.933 | S. cerevisiae deletion strains, locus YMR231W, strain pep5, active compounds read low 0.931 | S. cerevisiae deletion strains, locus YMR263W, strain SAP30, active compounds read low 0.93 | S. cerevisiae deletion strains, locus YNL067W, strain RPL9B, active compounds read low 0.907 | S. cerevisiae deletion strains, locus YNL128W, strain TEP1, active compounds read low 0.989 | S. cerevisiae deletion strains, locus YNL153C, strain GIM3, active compounds read low 0.939 | S. cerevisiae deletion strains, locus YNL183C, strain NPR1, active compounds read low 0.934 | S. cerevisiae deletion strains, locus YNL248C, strain rpa49, active compounds read low 0.904 | S. cerevisiae deletion strains, locus YNL250W, strain rad50, active compounds read low 0.934 | S. cerevisiae deletion strains, locus YNL271C, strain bni1, active compounds read low 0.938 | S. cerevisiae deletion strains, locus YNL298W, strain CLA4, active compounds read low 0.939 | S. cerevisiae deletion strains, locus YNL322C, strain KRE1 (second series), active compounds read low 0.91 | S. cerevisiae deletion strains, locus YNL322C, strain KRE1, active compounds read low 0.987 | S. cerevisiae deletion strains, locus YNR052C, strain pop2, active compounds read low 0.949 | S. cerevisiae deletion strains, locus YOL006C, strain TOP1, active compounds read low 0.64 | S. cerevisiae deletion strains, locus YOL012C, strain htz1 0.742 | S. cerevisiae deletion strains, locus YOL147C, strain pex11, active compounds read low 0.937 | S. cerevisiae deletion strains, locus YOR061W, strain CKA2, active compounds read low 0.986 | S. cerevisiae deletion strains, locus YOR069W, strain VPS5, active compounds read low 0.987 | S. cerevisiae deletion strains, locus YOR080W, strain dia2, active compounds read low 0.95 | S. cerevisiae deletion strains, locus YOR136W, strain idh2, active compounds read low 0.956 | S. cerevisiae deletion strains, locus YOR144C, strain elg1, active compounds read low 0.961 | S. cerevisiae deletion strains, locus YOR231W, strain MKK1, active compounds read low 0.987 | S. cerevisiae deletion strains, locus YOR290C, strain snf2, active compounds read low 0.867 | S. cerevisiae deletion strains, locus YOR316C, strain cot1, active compounds read low 0.955 | S. cerevisiae deletion strains, locus YPL055C, strain LGE1, active compounds read low 0.889 | S. cerevisiae deletion strains, locus YPL241C, strain CIN2, active compounds read low 0.98 | S. cerevisiae deletion strains, locus YPL256C, strain CLN2, active compounds read low 0.967 | S. cerevisiae deletion strains, locus YPR119W, strain clb2, active compounds read low 0.949 | S. cerevisiae deletion strains, locus YPR141C, strain kar3, active compounds read low 0.933 | S. cerevisiae deletion strains, locus YPR163C, strain tif3, active compounds read low 0.946 | S. cerevisiae deletion strains, locus YPR167C, strain met16, active compounds read low 0.96 | S. cerevisiae strains, strain wild type, active compounds read low 0.949
active: S. cerevisiae deletion strains, locus YKL160W, strain elf1, active compounds read low 0.875 | S. cerevisiae deletion strains, locus YKR001C, strain vps1, active compounds read low 0.693 | S. cerevisiae deletion strains, locus YKR026C, strain gcn3, active compounds read low 0.91 | S. cerevisiae deletion strains, locus YKR091W, strain srl3, active compounds read low 0.907 | S. cerevisiae deletion strains, locus YLL001W, strain dnm1, active compounds read low 0.825 | S. cerevisiae deletion strains, locus YLL026W, active compounds read low 0.888 | S. cerevisiae deletion strains, locus YLL041C, strain sdh2, active compounds read low 0.899 | S. cerevisiae deletion strains, locus YLR027C, strain aat2, active compounds read low 0.878 | S. cerevisiae deletion strains, locus YLR221C, strain rsa3, active compounds read low 0.841 | S. cerevisiae deletion strains, locus YLR258W, strain gsy2, active compounds read low 0.873 | S. cerevisiae deletion strains, locus YLR262C, strain YPT6 (second series), active compounds read low 0.433 | S. cerevisiae deletion strains, locus YLR268W, strain sec22, active compounds read low 0.86 | S. cerevisiae deletion strains, locus YLR320W, strain mms22, active compounds read low 0.635 | S. cerevisiae deletion strains, locus YLR342W, strain FKS1 (second series), active compounds read low 0.661 | S. cerevisiae deletion strains, locus YLR342W, strain FKS1, active compounds read low 0.605 | S. cerevisiae deletion strains, locus YLR370C, strain arc18, active compounds read low 0.844 | S. cerevisiae deletion strains, locus YLR371W, strain rom2, active compounds read low 0.886 | S. cerevisiae deletion strains, locus YLR418C, strain cdc73, active compounds read low 0.765 | S. cerevisiae deletion strains, locus YML032C, strain rad52, active compounds read low 0.905 | S. cerevisiae deletion strains, locus YML120C, strain ndi1, active compounds read low 0.897 | S. cerevisiae deletion strains, locus YMR058W, strain fet3, active compounds read low 0.881 | S. cerevisiae deletion strains, locus YMR125W, strain sto1, active compounds read low 0.871 | S. cerevisiae deletion strains, locus YMR129W, active compounds read low 0.922 | S. cerevisiae deletion strains, locus YMR205C, strain PFK2, active compounds read low 0.793 | S. cerevisiae deletion strains, locus YMR223W, strain ubp8, active compounds read low 0.902 | S. cerevisiae deletion strains, locus YMR307W, strain GAS1, active compounds read low 0.319 | S. cerevisiae deletion strains, locus YNL071W, strain lat1, active compounds read low 0.653 | S. cerevisiae deletion strains, locus YNL209W, strain ssb2, active compounds read low 0.927 | S. cerevisiae deletion strains, locus YNL233W, strain BNI4, active compounds read low 0.86 | S. cerevisiae deletion strains, locus YNL307C, strain MCK1, active compounds read low 0.868 | S. cerevisiae deletion strains, locus YNR049C, strain mso1, active compounds read low 0.905 | S. cerevisiae deletion strains, locus YOR001W, strain rrp6, active compounds read low 0.853 | S. cerevisiae deletion strains, locus YOR070C, strain gyp1, active compounds read low 0.9 | S. cerevisiae deletion strains, locus YOR083W, strain WHI5, active compounds read low 0.862 | S. cerevisiae deletion strains, locus YOR106W, strain vam3, active compounds read low 0.771 | S. cerevisiae deletion strains, locus YOR184W, strain ser1, active compounds read low 0.817 | S. cerevisiae deletion strains, locus YOR265W, strain rbl2, active compounds read low 0.902 | S. cerevisiae deletion strains, locus YOR270C, strain vph1, active compounds read low 0.489 | S. cerevisiae deletion strains, locus YPL051W, strain arl3, active compounds read low 0.725 | S. cerevisiae deletion strains, locus YPL078C, strain atp4, active compounds read low 0.795 | S. cerevisiae deletion strains, locus YPL106C, strain sse1, active compounds read low 0.792 | S. cerevisiae deletion strains, locus YPL240C, strain hsp82, active compounds read low 0.914 | S. cerevisiae deletion strains, strain wtn01, active compounds read low 0.871
